Test results published in PubChem BioAssay (NCI).
Values joined by “and” are separate entries in the source; they are usually repeats but may differ in a detail not shown here. Equal entries are not always repeated. About 83,000 compounds went through this panel and 20% of them were active in at least one assay; those are over-represented in the sample as a whole.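 Percent growth is the endpoint: 0 to 100 indicates growth inhibition (40 means 60% inhibition), 0 means no net growth, and negative values indicate cell death.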 Unmarked numbers belong to inactive results. Active and inactive are the calls of the source. Rule for the calls: active = growth percent below 10; inactive = the rest.

Assays:
Experiment in all cases: NCI-60 one-dose screen, 48 h (100 = growth as untreated, 0 = no growth, -100 = all killed)
Conditions in all cases: 10 µM unless noted
T-47D breast = system: T-47D breast
BT-549 breast = system: BT-549 breast
MDA-MB-435 melanoma = system: MDA-MB-435 melanoma
SW-620 colon = system: SW-620 colon
MCF7 breast = system: MCF7 breast
HCT-116 colon = system: HCT-116 colon
HCC-2998 colon = system: HCC-2998 colon
KM12 colon = system: KM12 colon

SMILES	growth (T-47D breast)	growth (BT-549 breast)	growth (MDA-MB-435 melanoma)	growth (SW-620 colon)	growth (MCF7 breast)	growth (HCT-116 colon)	growth (HCC-2998 colon)	growth (KM12 colon)
COC(=O)N1CCN(CCNCc2ccc(NC(=O)c3ccc(C)c(C#Cc4cnc5cccnn45)c3)cc2C(F)(F)F)CC1	34%	24.1%	-21.8% (active)	14.6%	-6.54% (active)	4.9% (active)	14.4%	4.91% (active)
Cc1ccc(C(=O)CSc2nnc(-c3ccc(-c4ccc(Cl)cc4)nc3C)o2)cc1	92.1%	107%	103%	103%	81%	98.1%	103%	97.2%
CCOC(=O)c1ccc(NC2=CC(=O)C(C)=C(C)C2=O)cc1	43.2%	91.1%	44.2%	101%	62.7%	56.5%	101%	46.1%
O=C(/C=C/Nc1ccc(S(=O)(=O)Nc2ncccn2)cc1)c1ccc(N=Cc2c(O)[nH]c3ccccc23)cc1	93.1%	101%	100%	112%	87.4%	111%	–	37.3%
Cc1cc(Br)ccc1-n1cc(C#N)c(N)c1C(=O)c1ccc(Br)cc1	101%	89.8%	100%	117%	95.2%	88.6%	110%	107%
CC[C@]12C=CCN3CC[C@]4(C(=C(C(=O)OC)C1)Nc1cc5c(cc14)[C@@H]1[C@H](O5)[C@@H](O)[C@@]4(CC)CC(C(=O)OC)=C5Nc6cc(O)ccc6[C@@]56CCN1C46)C32 (stereo not given in full)	6.91% (active)	18.8%	-38.2% (active)	2.78% (active)	3.26% (active)	-70.5% (active)	–	-30.2% (active)
O=C(Nc1ccc(N2CCOCC2)cc1)Nc1ccc2c(ccn2C(=O)c2cccc(F)c2)c1	68.9%	71.7%	68.3%	74.5%	53.2%	24.2%	62.4%	74.1%
O=C(COc1ccc(/C=C2\C(=O)Nc3cc(Cl)ccc32)cc1)Nc1ccc(Cl)cc1	68%	70.3%	51.2%	55.3%	47.1%	54.8%	–	36.4%
Oc1[nH]c2ccc(Cl)cc2c1N=Nc1nc(N=Nc2c(O)[nH]c3ccc(Cl)cc23)nc(N2CCOCC2)n1	29.3%	-6.36% (active)	63.5%	74.3%	43.1%	45.4%	75.5%	81.2%
CS(=O)(=O)c1ccc(/C(=N/N=C(N)N)c2ccc(Cl)cc2)cc1	89%	85%	8.68% (active)	74.6%	32.8%	73.8%	91.2%	72%
Cc1nc(/N=C(N)/N=C(\N)c2cccc(Br)c2)sc1C	56.4%	84.7%	10.8%	33%	13.2%	25.4%	–	37.4%
COc1ccc(-c2c(C(N)=O)c(N)n(Cc3nc4ccccc4[nH]3)c(=O)c2C#N)c(OC)c1	89.6%	105%	109%	105%	76.5%	104%	–	99.8%
CN1CCN(Cc2ccc(NC(=O)c3cncc(C#Cc4cnc5ccc(OCCCS(C)(=O)=O)nn45)c3)cc2C(F)(F)F)CC1	16.2%	-21.5% (active)	-22.7% (active)	1.18% (active)	-12.8% (active)	1.88% (active)	-22% (active)	-3.51% (active)
NS(=O)(=O)c1ccc(CCn2c(-c3ccc(C(=O)O)cc3)nc(-c3ccccc3)c2-c2ccccc2)cc1	104%	104%	98.8%	98.6%	93.6%	101%	108%	107%
CCCCCCCCCC(=O)NC(C)(C)C(=O)N1CCC[C@H]1C(=O)N[C@@H](CC(C)C)C(=O)N[C@@](C)(CC)C(=O)N[C@@H](CCC(N)=O)C(=O)N[C@H](CCC(N)=O)C(=O)NC(C)(C)C(=O)NC(C)(C)C(=O)N[C@@H](CCC(N)=O)C(=O)N[C@H](CC(C)C)C(=O)N[C@H](CO)CC(C)C	-34.9% (active) and -12.9% (active)	-84.8% (active) and -76.9% (active)	-60.3% (active) and -95.4% (active)	-83.6% (active) and -50.6% (active)	-83.8% (active) and -76.9% (active)	-67.5% (active) and 1.05% (active)	-89.2% (active) and -59.5% (active)	-89.6% (active) and -89.8% (active)
C=C(C)[C@@H]1CC[C@]2(COCCCNCCCN)CC[C@]3(C)[C@H](CC[C@@H]4[C@@]5(C)CC[C@H](O)C(C)(C)[C@@H]5CC[C@]43C)[C@@H]12	-53.3% (active)	-77.4% (active)	-95.8% (active)	-68.1% (active)	-75.4% (active)	-86.5% (active)	–	-65.4% (active)
C[C@H](Nc1ncnc2ccc(-c3cnc(Cl)c(NS(C)(=O)=O)c3)cc12)c1ccccc1	-53.2% (active)	-61.5% (active)	-40% (active)	1.48% (active)	2.5% (active)	-61.4% (active)	-77.3% (active)	-79% (active)
COC(=O)CNC(=O)c1cccc(-c2cc(=O)c3c(OC)c(OC)c(OC)cc3o2)c1	107%	102%	107%	100%	89.2%	101%	100%	103%
NS(=O)(=O)c1cccc(Nc2nc(SCC(=O)c3ccc(Cl)cc3)nc3c2CCC3)c1	90.4%	84.7%	99.2%	102%	82.9%	95.7%	–	105%
CC(C)(C)c1cc(NC(=O)Nc2ccc(-c3cn4c5c(sc4n3)CCc3cn(CCCN4CCCCC4)cc3-5)cc2)no1	-32.8% (active)	109%	-98.5% (active)	-68.2% (active)	-79% (active)	-96.2% (active)	-82.7% (active)	-78% (active)
O=C(CSc1nnc(-c2cccs2)n1-c1ccccc1)Nc1ccccc1	78.4%	85.5%	57.9%	87.2%	80.3%	75.4%	111%	84.8%
O=C(CSc1nc2ccccc2c(=O)n1CCc1ccccc1)Nc1ccc(S(=O)(=O)Nc2ccc(Cl)nn2)cc1	88.6%	98.9%	99.8%	91.3%	79.7%	93.4%	–	98.8%
COC(=O)c1cccc(NC2=C(Cl)C(=O)C(C)=C(C)C2=O)c1	-18.1% (active)	96.2%	104%	103%	82%	70.1%	–	49.2%
C=C(C)[C@@H]1CC[C@]2(C(=O)N3CCN(C)CC3)CC[C@]3(C)[C@H](CC[C@@H]4[C@@]5(C)CC[C@H](OP(=O)(OCC)OCC)C(C)(C)[C@@H]5CC[C@]43C)[C@@H]12	87.8%	93.9%	94.2%	82%	68.9%	24%	–	94.4%
CC1(C)CC[C@]23CC[C@]4(C)[C@H](CC[C@@H]5[C@@]6(C)CC[C@H](N)C(C)(C)[C@@H]6CC[C@]54C)[C@H]2[C@H]1OC3	88.1%	88.9%	90.6%	-44.3% (active)	-8.5% (active)	-82.7% (active)	–	18%
CC(C)NC(=O)c1cc(-c2ccc(NC(=O)Nc3ccc(F)c(C(F)(F)F)c3)cc2)nc2cccnc12	80.3%	100%	91.3%	106%	91.8%	81.9%	–	89.6%
C#C[C@]1(O)CC[C@H]2[C@@H]3CC=C4c5sc(Nc6cc(C)cc(C)c6)nc5CC[C@]4(C)[C@H]3CC[C@@]21C	33.8%	-4.65% (active)	20.7%	-20.1% (active)	-52.5% (active)	12.5%	–	-7.08% (active)
CC[C@]12C=CCN3CC[C@@]4(c5ccc(OC)cc5N(C)[C@H]4[C@@](O)(C(=O)OC)[C@@H]1OC(=O)CCN1CCc4ccccc4C1)[C@@H]32	84%	93.2%	95.6%	95.6%	82.5%	90.9%	69.5%	103%
O=C(NCCNc1cc(-c2cn(-c3ccccc3)nc2-c2cccc(O)c2)ccn1)Nc1cc(C(F)(F)F)cc(C(F)(F)F)c1	90.5%	99.4%	98.4%	101%	87.2%	89.5%	–	1.09% (active)
O=C1C(SCc2ccccc2)=C(Cl)CN1c1ccccc1	88%	108%	96.8%	102%	–	88.5%	103%	98.3%
